In PubChem BioAssay AID449762 (Southern Research Specialized Biocontainment Screening …, 2010):
About 1,900 (0.58%) of roughly 330,000 compounds were called active. Roughly 4% stayed inconclusive and do not appear here. Not all results are given here. Potency and affinity values are given separately. A number with no mark means an inactive call. Rule as the data show it: inconclusive = inhibition above about 70% without an active follow-up result; inactive = below that.

experiment: M. tuberculosis growth inhibition, HTS (AID 449762);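 also: bacterial growth assessed after seven days of incubation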; conditions: M. tuberculosis H37Rv growth inhibition, 7H9 media; at 25 µM; active compounds read high

Point of comparison: `COc1ccc(/C=C2\N=C(C)N(c3ccc4ccccc4c3)C2=O)cc1OC`, inhibition 4.18%. Against it:
- Cc1ccc(NC(=O)c2ccccc2SCC(=O)N2CCCC2)cc1S(=O)(=O)N(C)C — lower, -1.08%
- COc1cccc(N(C(=O)Cn2nnc(-c3ccc(C)cc3)n2)C(C(=O)NC(C)(C)C)c2c[nH]c3ccccc23)c1 (centres undefined) — lower, -12.2%
- CC(C)(C)NC(=O)C(c1c[nH]c2ccccc12)N(C(=O)Cn1nnc(-c2ccc(Cl)cc2)n1)c1ccccc1F (centres undefined) — lower, 2.56%
- Cc1cc([N+](=O)[O-])nn1CC(=O)Nc1cnc2ccccc2c1 — lower, -3.67%
- Cc1ccc(CCNC(=O)c2nn(C)c3c2CS(=O)(=O)c2ccccc2-3)cc1 — lower, 3.98%
- CCOC(=O)C1CCN(C(=S)NC(=O)c2cccs2)CC1 — lower, 0.89%
- O=C(NC(=S)N1CCCCC1)c1cccs1 — higher, 4.84%
- Cn1c(-c2ccsc2)c(-c2cccs2)c2cc(-c3ccc4cc[nH]c4c3)ccc21 — lower, -1.89%
- Cc1ccc(NC(=O)C(c2ccccc2)N2CCN(C(=O)c3ccco3)CC2)cc1Cl (centres undefined) — lower, -11.9%
- Cc1nn(-c2nc3ccccc3s2)c(N)c1-c1ccc(Cl)cc1 — lower, 1.29%
- Cc1nn(-c2nc3ccccc3[nH]2)c(=O)c2ccccc12 — higher, 5.73%
- Cc1cc(C)nc(NS(=O)(=O)c2ccc(NS(=O)(=O)c3ccccc3)cc2)n1 — lower, -6.64%
- CC1(C)Cc2c(sc3c2C(=O)N(c2ccccc2)C2=NCCCN23)CO1 — lower, 1.18%
- CCOC(=O)c1csc(NC(C)=O)n1 — lower, 0.4%
- CCCC(=O)Nc1nc(C(=O)OCC)cs1 — lower, 2.98%
- O=C(c1ccc(Cl)cc1)C1CCCN(Cc2cccc3cccnc23)C1 (centres undefined) — higher, 9.96%
- O=C(CCCOc1ccc(Cl)cc1)Nc1cccc(C(=O)O)c1 — higher, 7.01%
- O=C(OCCN1C(=O)c2ccccc2C1=O)c1ccco1 — lower, -9.08%
- O=C(OCCN1CCCCC1)c1cc2ccccc2o1 — lower, -14.3%
- COc1ccccc1/C=C/C=N/n1c(C2CCCCC2)n[nH]c1=S — lower, 0.81%
- CC(=O)c1ccc(N2CCN(C(=O)c3cc(-c4ccncc4)nc4ccc(Cl)cc34)CC2)cc1 — higher, 7.21%
- CN1CCN(CCCNC(=O)c2ccc(/C=C3\Oc4ccccc4N(Cc4ccccc4F)C3=O)cc2)CC1 — higher, 57.7%
- Cc1cccc(CN2C(=O)/C(=C\c3ccc(C(=O)NCCN4CCOCC4)cc3)Sc3ccccc32)c1 — higher, 49.5%
- Cc1ccc(Cn2nc(C)c(NC(=O)CSc3n[nH]c(C)c3[N+](=O)[O-])c2C)cc1 — lower, -3.06%
- O=C(NC1CCN(C(=O)N2c3ccccc3Sc3ccccc32)CC1)c1ccco1 — lower, -19.1%
- O=C(NC1CCN(C(=O)N2c3ccccc3Sc3ccccc32)CC1)c1ccccc1Cl — higher, 62.3%
- Cc1sc2ncnc(SCC(=O)c3cccs3)c2c1C — lower, -19.7%
- COC(=O)c1ccccc1NC(=O)c1cc2n(n1)C(C(F)F)CC(C(F)F)N2 (centres undefined) — lower, -2.91%
- O=C(CSc1nc2[nH]ncc2c(=O)[nH]1)NCc1ccccc1 — lower, -0.89%
- O=c1[nH]c(SCc2ccc(Cl)cc2)nc2ccccc12 — lower, 4.03%
- CC1CC(C)CN(CCOc2ccccc2-c2ccccc2)C1 (centres undefined) — lower, 3.01%
- O=C(COC(=O)c1ccc2c(c1)S(=O)(=O)N=C1CCCCCN12)NCCc1ccc(F)cc1 — lower, -6.19%
- COCC(=O)N(Cc1cc2ccc(C)cc2[nH]c1=O)c1ccc(C)cc1C — lower, -1.78%
- Cc1ccc(-c2c(C#N)c(N)nc3c2CCCCCC3)o1 — higher, 21.5%
- CSc1ccccc1NC(=O)CN(C)CC(=O)c1[nH]c(C)c(C(C)=O)c1C — lower, -0.15%
- Cc1ccc(S(=O)(=O)N2CCN(C(=O)Cn3c(=O)oc4ccccc43)CC2)cc1 — higher, 8.54%
- Cc1nc(-c2nc(-c3c(C(=O)NNC(=O)Nc4ccccc4)noc3C)cs2)cs1 — lower, -4.32%
- Cc1nc(-c2nc(-c3c(C(=O)NNC(=O)Nc4cccc(Cl)c4)noc3C)cs2)cs1 — higher, 11.3%
- CC(=O)Nc1c(C(=O)NCc2ccccc2)nnn1Cc1ccccc1 — lower, -10.2%
- COc1ccc(N(CC(=O)Nc2ccc(C)cc2C)S(=O)(=O)c2c(C)n[nH]c2C)cc1 — higher, 6.74%
- COc1ccc(N(CC(=O)Nc2ccccc2F)S(=O)(=O)c2ccc(C)c([N+](=O)[O-])c2)cc1 — lower, 0.33%
- COc1ccc(N(CC(=O)Nc2ccccc2C(=O)O)S(=O)(=O)c2ccc(C)c([N+](=O)[O-])c2)cc1 — lower, -2.79%
- COc1ccc(N(CC(=O)Nc2ccc(Cl)cc2)S(=O)(=O)c2c(C)n[nH]c2C)cc1 — lower, 2.17%
- O=C(CCSc1nnc2ccccn12)Nc1ccc2c(c1)OCO2 — lower, -0.07%
- COc1ccc(OC)c(S(=O)(=O)Nc2cc(Cl)cc(Cl)c2)c1 — lower, -2.29%
- CN1/C(=C\C(=S)NC(=O)c2ccccc2Cl)C(C)(C)c2ccccc21 — lower, -5.96%
- CC(C)C(=O)NC(=S)/C=C1/N(C)c2ccccc2C1(C)C — lower, 2.15%
- Cc1cccc(NS(=O)(=O)c2csc(C(N)=O)c2)c1C — lower, -0.04%
- Cc1ccc(CC(=O)Nc2cc(C)ccn2)cc1 — lower, 3.78%
- CC1Sc2ccc(S(=O)(=O)CCC(=O)Nc3ccccc3Cl)cc2NC1=O (centres undefined) — lower, 0.85%
- CCOC(=O)C1CCN(CC(O)COc2ccc(C(=O)CC)cc2)CC1 (centres undefined) — lower, -15.2%
- CCOC(=O)C1CCN(CC(O)COc2ccc(C(C)=O)cc2)CC1 (centres undefined) — lower, -0.99%
- COC(=O)c1ccc(CNC(=O)COC(=O)c2cccs2)cc1 — higher, 12.5%
- COc1cc(-c2nnc(NC(=O)c3ccc(S(=O)(=O)N4CCOCC4)cc3)o2)cc(OC)c1OC — higher, 5.07%
- COc1ccccc1-c1nnc(NC(=O)c2ccc(S(=O)(=O)N3CCOCC3)cc2)o1 — higher, 43.3%
- CCCN(CC(=O)Nc1ccccc1OC)C(=O)c1ccccn1 — lower, 0.49%
- C=CCN1C(=O)c2ccc(C(=O)N(C)CC(=O)Nc3cccc(F)c3)cc2C1=O — lower, 0%
- CCOC(=O)c1c(C)[nH]c(C(=O)OCC(=O)NCc2ccc(OC)c(OC)c2)c1C — lower, 3.95%
- COc1ccc(C)cc1Nc1n[n+](-c2ccccc2)c(-c2cc(OC)c(OC)cc2Br)s1 — higher, 62.1%
- COc1ccc(C)cc1Nc1n[n+](-c2ccccc2)c(-c2cccc(Cl)c2Cl)s1 — higher, 60%
- COC(=O)C1=C(C(=O)OC)[C@@H]2N(C)c3ccc(OC)cc3[C@@]23C[C@@H](C(=O)OC)N(C(=O)CC(C)C)C3=N1 — lower, -3.14%
- O=C(C1=C(O)C(=O)N(Cc2ccco2)C1c1ccccc1F)c1cccs1 (centres undefined) — higher, 12.7%
- Cc1cc(C)n(-c2ccc(F)cc2CN2CCN(C3CCCC3)C(CCO)C2)n1 (centres undefined) — higher, 8.29%
- C=C(C)C1CC=C(CN2CC(C)OC(C)C2)CC1 (centres undefined) — lower, -4.9%
- C=C(C)C1CC=C(CN2CCC(O)CC2)CC1 (centres undefined) — lower, -0.8%
- CCOC(=O)c1c(/N=C/N(C)C)sc(/C=N/Nc2ccccc2)c1-c1ccc(Cl)cc1 — higher, 69%
- CCOC(=O)c1c(/N=C/N(C)C)sc(/C=N/Nc2ccccc2)c1-c1ccccc1 — lower, 4.1%
- CN(CC(=O)NCc1ccccc1)S(=O)(=O)c1cnc[nH]1 — lower, 2.4%
- Cc1cc(C)cc(OCC(=O)OCC(=O)NC2CCCCCC2)c1 — lower, 2.47%
- CSc1ncnc2c1cnn2-c1ccc(C)cc1C — higher, 6.4%
- Cc1ccc(-n2ncc3c(SCC(=O)Nc4cc(C)on4)ncnc32)c(C)c1 — lower, -4.04%
- O=C(NCc1cccnc1)C1CCCN(S(=O)(=O)c2ccc(Cl)cc2)C1 (centres undefined) — lower, -6.29%
- O=[N+]([O-])c1cc(-c2nnc(N3CCOCC3)c3ccccc23)ccc1N1CCOCC1 — lower, 0.47%
- Cc1ccc(NC(=O)CCc2c[nH]c3ccccc23)nc1 — lower, 1.19%
- Cc1ccnc(NC(=O)CCCc2c[nH]c3ccccc23)c1 — lower, -0.54%
- O=C(CN(C(=O)CSc1nc2ccccc2o1)c1ccccc1)NC1CCCCC1 — lower, -0.41%
- COc1ccc2c(c1O)C(=O)c1ccccc1C2=O — lower, -7.89%
- CNc1c(C(=O)O)ccc2c1C(=O)c1ccccc1C2=O — higher, 9.33%
- CCc1nc(SCC(=O)Nc2ccnc3ccccc23)n[nH]1 — lower, -7.48%
- Cc1c(C)c2ccc(Oc3ccc([N+](=O)[O-])cc3C(F)(F)F)c(C)c2oc1=O — higher, 7.78%
- Cc1cc(=O)oc2cc(Oc3ccc([N+](=O)[O-])cc3[N+](=O)[O-])ccc12 — higher, 50.5%
- CN(c1ccccc1)S(=O)(=O)c1ccc(C(=O)OCC(=O)NC(N)=O)cc1 — lower, 1%
- COc1ccc(-c2c(C(=O)O)c(C(=O)O)c3n2CCC3)cc1 — lower, 0.3%
- Cc1ccc(CSc2ncn(-c3ccccc3)n2)cc1 — lower, -2.76%
- CC(C)(C)c1ccc(NC(=O)CCNC(=O)c2ccco2)cc1 — lower, 1.96%
- Cc1cc(C)c(S(=O)(=O)Nc2ccc(Cl)cn2)c(C)c1 — lower, 2.9%
- CCN(CC(=O)Nc1ccccc1OC)C(=O)CCOc1ccc(C(C)(C)C)cc1 — lower, -2.92%
- O=[N+]([O-])c1cc(S(=O)(=O)N2CCCCC2)ccc1NCCN1CCOCC1 — lower, -0.42%
